Set-up in all cases: scale not given: direction of the effect not stated beside the values
In assay [1] the target is Protein translocase subunit SecA (Escherichia coli (strain K12)) (UniProt P10408). Kind of assay: Assay to Identify E. coli SecA ATPase Inhibitors. The settings on record: 30 µM. The format is functional.
Assay [2] deals with T1, Ubiquitin-activating enzyme e1, putative (Leishmania donovani (strain BPK282A1)) (UniProt E9BSI1).
T1 sequence (whole entry): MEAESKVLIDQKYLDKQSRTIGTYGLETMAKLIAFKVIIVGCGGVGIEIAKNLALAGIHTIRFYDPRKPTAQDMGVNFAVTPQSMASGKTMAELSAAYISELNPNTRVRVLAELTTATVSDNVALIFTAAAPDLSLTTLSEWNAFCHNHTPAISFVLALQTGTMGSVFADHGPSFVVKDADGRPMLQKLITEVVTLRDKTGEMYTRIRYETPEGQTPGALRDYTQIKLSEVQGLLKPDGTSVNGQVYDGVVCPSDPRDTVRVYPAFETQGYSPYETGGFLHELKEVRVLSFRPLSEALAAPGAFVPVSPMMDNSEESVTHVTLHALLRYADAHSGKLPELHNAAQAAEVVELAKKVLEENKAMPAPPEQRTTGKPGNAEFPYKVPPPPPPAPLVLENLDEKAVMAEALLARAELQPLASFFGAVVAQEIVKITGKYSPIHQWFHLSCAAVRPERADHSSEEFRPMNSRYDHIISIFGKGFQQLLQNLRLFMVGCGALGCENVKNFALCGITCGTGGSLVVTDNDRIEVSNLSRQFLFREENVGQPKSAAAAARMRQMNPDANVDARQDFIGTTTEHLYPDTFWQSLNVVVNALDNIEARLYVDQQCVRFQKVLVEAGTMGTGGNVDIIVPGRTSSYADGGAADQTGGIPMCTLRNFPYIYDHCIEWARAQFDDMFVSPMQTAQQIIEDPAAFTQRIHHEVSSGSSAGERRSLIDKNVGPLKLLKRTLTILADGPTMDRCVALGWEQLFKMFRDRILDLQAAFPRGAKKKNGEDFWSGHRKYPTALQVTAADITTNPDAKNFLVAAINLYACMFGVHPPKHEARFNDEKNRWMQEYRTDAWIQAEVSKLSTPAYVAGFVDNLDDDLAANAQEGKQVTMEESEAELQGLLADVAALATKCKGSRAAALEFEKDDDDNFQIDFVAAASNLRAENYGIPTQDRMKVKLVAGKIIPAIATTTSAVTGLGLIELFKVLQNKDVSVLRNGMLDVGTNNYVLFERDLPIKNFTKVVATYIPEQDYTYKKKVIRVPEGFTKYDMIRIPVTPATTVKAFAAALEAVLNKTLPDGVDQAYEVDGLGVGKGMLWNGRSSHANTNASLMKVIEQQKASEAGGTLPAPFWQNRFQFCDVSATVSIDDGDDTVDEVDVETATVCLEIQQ
Nature of the assay: Leishmania donovani Ubiquitin Activating Enzyme (LdE1). The settings on record: 30 µM. It counts as functional.

The target in assay [3] is AMP-activated protein kinase, AMPK (Homo sapiens) (UniProt P54646+O43741+P54619+Q9UGJ0+Q9Y478+Q13131+Q9UGI9). Nature of the assay: AMP-dependent Kinase enzyme assay. An in vitro enzyme assay that detects ADP turnover that is directly proportional to AMPK activity. This uses naive AMPK that is activated during the assay with MK-8722. The format is functional. The settings on record: 30 µM.

Assay [4] addresses Sialic acid-binding Ig-like lectin 9 (Homo sapiens) (UniProt Q9Y336). Kind of assay: Hs-Siglec9 ALPHAscreen SOP 20170721. The settings on record: 10 µM. On the technique in general: In Alpha technology, singlet oxygen from a donor bead excites a nearby acceptor bead.
The subject of assay [5] is Trypanosoma cruzi. Nature of the assay: Trypanosoma cruzi phosphomannomutase and mannose-1-phosphate guanylyltransferase assay. It counts as functional. Particulars: 10 µM.
Assay [6] concerns the target T2, Arginase-2, mitochondrial (Homo sapiens) (UniProt P78540).
T2 sequence (whole entry): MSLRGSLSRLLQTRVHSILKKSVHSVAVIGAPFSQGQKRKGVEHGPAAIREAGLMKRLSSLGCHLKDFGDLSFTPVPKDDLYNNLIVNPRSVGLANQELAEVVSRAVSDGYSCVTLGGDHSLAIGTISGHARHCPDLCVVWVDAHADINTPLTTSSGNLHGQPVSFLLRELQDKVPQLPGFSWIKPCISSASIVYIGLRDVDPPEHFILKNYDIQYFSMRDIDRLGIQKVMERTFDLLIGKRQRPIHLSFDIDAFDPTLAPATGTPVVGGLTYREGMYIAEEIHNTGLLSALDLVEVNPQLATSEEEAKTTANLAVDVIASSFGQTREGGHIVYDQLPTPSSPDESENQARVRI
Kind of assay: in vitro enzyme assay to detect the production of urea directly proportional to the activity of Arginase II. Further: in the data most compounds retested in dose-response had high values. Particulars: 33.3 µM. It counts as functional.

Assay [7] addresses T3, Proteasome subunit beta (Trypanosoma cruzi) (UniProt O96673).
T3 sequence (whole entry): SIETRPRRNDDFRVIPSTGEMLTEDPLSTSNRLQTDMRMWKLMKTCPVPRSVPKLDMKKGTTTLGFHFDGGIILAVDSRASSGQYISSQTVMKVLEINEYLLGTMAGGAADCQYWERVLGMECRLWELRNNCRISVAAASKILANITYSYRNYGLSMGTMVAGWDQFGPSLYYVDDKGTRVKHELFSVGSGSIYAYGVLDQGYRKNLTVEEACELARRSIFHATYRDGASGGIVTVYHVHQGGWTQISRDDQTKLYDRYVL
Kind of assay: Trypanosoma cruzi proteasome chymotrypsin-like activity (TcProtChymo) assay. Further: in the data most compounds retested in dose-response had high values. It counts as functional. Particulars: 9.37 µM.

The species named for assay [8] is Homo sapiens. Kind of assay: To identify inhibition of the IFN signalling (Jak-Stat) pathway via expression of an eGFP reporter gene under the control of an IFN-stimulated response element (ISRE) containing MxA promoter. The format is functional. The settings on record: 30 µM. (In general: Reporter assays use an easily measured gene product as a stand-in for the process of interest.)

The target in assay [9] is T4, Tyrosyl-tRNA synthetase, putative (Trypanosoma cruzi (strain CL Brener)) (UniProt Q4DSP6).
T4 sequence (whole entry): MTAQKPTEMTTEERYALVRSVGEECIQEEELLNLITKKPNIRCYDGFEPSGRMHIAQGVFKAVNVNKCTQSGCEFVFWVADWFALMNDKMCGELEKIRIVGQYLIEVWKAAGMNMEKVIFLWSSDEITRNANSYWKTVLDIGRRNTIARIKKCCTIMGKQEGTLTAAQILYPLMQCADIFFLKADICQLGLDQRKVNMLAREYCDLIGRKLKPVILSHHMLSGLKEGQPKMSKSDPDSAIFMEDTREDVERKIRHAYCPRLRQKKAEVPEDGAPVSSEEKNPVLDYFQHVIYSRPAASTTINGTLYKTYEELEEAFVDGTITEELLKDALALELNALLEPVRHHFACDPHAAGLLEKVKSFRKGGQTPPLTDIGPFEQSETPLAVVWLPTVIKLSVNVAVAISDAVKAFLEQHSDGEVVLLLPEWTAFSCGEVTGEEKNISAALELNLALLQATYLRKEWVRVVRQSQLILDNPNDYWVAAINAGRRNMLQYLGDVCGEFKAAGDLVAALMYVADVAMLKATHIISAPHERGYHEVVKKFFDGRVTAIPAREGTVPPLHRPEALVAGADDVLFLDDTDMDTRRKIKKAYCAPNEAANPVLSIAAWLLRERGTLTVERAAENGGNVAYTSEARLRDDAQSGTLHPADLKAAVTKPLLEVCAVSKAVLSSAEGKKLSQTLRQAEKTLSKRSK
Nature of the assay: Trypanosoma cruzi tyrosyl tRNA synthetase (TcYRS) _High Tyrosine SOP. Further: in the data most compounds retested in dose-response had high values. It counts as functional. Particulars: 30 µM.

In assay [10] the target is T4, Tyrosyl-tRNA synthetase, putative (Trypanosoma cruzi (strain CL Brener)). Nature of the assay: Trypanosoma cruzi tyrosyl tRNA synthetase (TcYRS) SOP. The format is functional. Particulars: 30 µM.
Assay [11] deals with Chromo domain-containing protein 1 (Saccharomyces cerevisiae (strain ATCC 204508 / S288c) (Baker's yeast)) (UniProt P32657). Nature of the assay: ScCHD-1 Enzyme Inhibition Assay. Further: in the data most compounds retested in dose-response had high values. It counts as functional. The settings on record: 30 µM.

For some of these results: Measured potencies and affinities stand elsewhere.

Chromo domain-containing protein 1 (Saccharomyces cerevisiae (strain ATCC 204508 / S288c) (Baker's yeast)), sequence (P32657 whole entry, the tested form may be a part): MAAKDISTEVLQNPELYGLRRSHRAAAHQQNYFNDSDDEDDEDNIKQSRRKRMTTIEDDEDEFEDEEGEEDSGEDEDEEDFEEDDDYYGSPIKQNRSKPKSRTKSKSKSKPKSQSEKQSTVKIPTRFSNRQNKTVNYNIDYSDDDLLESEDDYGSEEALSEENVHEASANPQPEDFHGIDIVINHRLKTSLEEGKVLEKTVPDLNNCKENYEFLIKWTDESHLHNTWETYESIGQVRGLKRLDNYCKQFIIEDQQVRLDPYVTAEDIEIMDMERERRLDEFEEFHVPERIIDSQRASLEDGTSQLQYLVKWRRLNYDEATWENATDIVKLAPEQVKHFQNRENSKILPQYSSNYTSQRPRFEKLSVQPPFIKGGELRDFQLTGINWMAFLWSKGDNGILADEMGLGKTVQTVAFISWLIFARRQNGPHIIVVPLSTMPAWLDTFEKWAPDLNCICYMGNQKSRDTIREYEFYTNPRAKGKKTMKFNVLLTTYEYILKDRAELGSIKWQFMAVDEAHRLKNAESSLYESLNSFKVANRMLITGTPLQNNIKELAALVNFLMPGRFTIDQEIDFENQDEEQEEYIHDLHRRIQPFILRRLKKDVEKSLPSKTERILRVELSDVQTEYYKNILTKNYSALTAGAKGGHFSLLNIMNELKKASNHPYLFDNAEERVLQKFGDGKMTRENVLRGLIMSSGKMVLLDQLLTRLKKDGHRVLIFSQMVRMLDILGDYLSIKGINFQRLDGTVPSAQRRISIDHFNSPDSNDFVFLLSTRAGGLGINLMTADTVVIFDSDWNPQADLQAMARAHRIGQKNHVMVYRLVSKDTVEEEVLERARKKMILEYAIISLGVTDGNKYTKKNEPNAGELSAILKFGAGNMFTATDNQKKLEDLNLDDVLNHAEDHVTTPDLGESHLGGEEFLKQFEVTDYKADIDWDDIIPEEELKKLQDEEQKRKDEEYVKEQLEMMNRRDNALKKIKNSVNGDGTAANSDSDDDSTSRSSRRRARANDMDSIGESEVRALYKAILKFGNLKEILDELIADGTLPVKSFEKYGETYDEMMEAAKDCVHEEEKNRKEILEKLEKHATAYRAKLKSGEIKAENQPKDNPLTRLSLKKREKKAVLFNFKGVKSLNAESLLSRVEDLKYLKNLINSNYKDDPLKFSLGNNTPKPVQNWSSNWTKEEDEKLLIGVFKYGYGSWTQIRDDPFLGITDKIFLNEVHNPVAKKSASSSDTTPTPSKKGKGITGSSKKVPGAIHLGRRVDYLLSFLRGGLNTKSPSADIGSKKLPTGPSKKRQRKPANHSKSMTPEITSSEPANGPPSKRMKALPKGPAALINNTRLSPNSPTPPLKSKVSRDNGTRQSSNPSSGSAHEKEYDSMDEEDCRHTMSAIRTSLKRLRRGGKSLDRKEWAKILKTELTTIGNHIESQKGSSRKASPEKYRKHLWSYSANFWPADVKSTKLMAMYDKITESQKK
Sialic acid-binding Ig-like lectin 9 (Homo sapiens), sequence (Q9Y336 whole entry): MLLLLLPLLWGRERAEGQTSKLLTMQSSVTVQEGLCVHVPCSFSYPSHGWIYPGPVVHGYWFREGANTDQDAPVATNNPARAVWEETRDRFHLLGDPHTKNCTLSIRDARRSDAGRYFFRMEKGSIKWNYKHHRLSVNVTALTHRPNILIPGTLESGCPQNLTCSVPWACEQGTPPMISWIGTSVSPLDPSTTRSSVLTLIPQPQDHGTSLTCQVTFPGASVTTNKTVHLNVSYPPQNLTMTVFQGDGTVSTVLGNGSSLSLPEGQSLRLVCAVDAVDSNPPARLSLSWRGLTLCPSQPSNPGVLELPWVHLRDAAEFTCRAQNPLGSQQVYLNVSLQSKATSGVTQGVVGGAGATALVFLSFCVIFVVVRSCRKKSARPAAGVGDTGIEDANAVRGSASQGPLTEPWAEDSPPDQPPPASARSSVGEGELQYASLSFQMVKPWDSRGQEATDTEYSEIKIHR
Protein translocase subunit SecA (Escherichia coli (strain K12)), sequence (P10408 whole entry): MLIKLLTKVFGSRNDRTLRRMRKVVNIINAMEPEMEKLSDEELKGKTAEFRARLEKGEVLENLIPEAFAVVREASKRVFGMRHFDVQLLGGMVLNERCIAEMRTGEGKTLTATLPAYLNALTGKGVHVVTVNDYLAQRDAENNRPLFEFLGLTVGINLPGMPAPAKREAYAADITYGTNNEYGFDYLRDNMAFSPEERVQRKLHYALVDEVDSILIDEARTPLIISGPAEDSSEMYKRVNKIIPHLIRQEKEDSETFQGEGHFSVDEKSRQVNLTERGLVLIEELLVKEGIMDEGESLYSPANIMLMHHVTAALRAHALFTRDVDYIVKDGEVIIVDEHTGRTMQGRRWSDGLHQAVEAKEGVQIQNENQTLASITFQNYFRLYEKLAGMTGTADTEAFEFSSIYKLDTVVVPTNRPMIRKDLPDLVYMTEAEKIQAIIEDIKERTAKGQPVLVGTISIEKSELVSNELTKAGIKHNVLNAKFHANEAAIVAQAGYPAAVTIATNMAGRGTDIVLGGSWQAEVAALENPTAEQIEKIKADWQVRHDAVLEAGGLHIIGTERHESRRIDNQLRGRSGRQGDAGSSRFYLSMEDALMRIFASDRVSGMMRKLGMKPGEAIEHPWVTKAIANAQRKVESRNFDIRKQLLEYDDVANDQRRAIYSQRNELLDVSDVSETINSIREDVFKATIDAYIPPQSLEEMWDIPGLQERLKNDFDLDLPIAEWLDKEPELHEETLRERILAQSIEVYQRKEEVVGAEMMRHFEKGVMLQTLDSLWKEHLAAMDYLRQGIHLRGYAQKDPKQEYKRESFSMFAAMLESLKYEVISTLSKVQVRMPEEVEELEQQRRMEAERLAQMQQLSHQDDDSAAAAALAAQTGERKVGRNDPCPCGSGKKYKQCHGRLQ

Regarding `COc1ccc(NC(=O)NCC(O)c2ccc(F)cc2F)c(OC)c1` (stereo not drawn), the Percent Effect in [1] is 0.46%; in assay [2] it was 3.8%; in [3] it was 1.85%; in assay [4], -3.56%; in assay [5], -4.41%; in [6] it was 10.5%. The Percent Effect in assay [7] was 13.2%; in [8], 12.5%; in [9], 3.12%; in assay [10] it was 10.1%; in assay [11], -20.4%.
As for `CNS(=O)(=O)c1cccc(CNc2nccc(C(F)(F)F)n2)c1`, the Percent Effect is -0.353% in assay [1]; 16.2% in assay [2]; 14.6% in assay [3]; -2.3% in [4]; 5.19% in assay [5]; -1.6% in [6]. The Percent Effect in assay [7] is 15.1%; in [8] it was 46.9%; in assay [9], -0.493%; in [10], 16.1%; in [11] it was -15.9%.
Regarding `COc1ccc(CC(=O)N(C)Cc2nnc3ccccn23)cc1`, the Percent Effect was -4.71% in [1]; 26% in assay [2]; 2.72% in [3]; -2.77% in [4]; 3.62% in [5]; -6.53% in [6]. For the same molecule, the Percent Effect in [7] is 17.1%; in [8], 12.6%; in assay [9] it was 8.57%; in assay [10], 25.9%; in assay [11], 77.9%.
Consider `CO[C@H]1CN(Cc2cccc(C#N)c2)[C@@H]2COC[C@H]12`, for which the Percent Effect in assay [1] is -3.41%; in assay [2], 8%; in assay [3], -0.964%; in assay [4], 2.51%; in [5], 0.965%; in assay [6] it was -48.9%. Besides, the Percent Effect was 7.52% in assay [7]; -21.7% in assay [8]; 5.21% in assay [9]; 22.5% in assay [10]; -5.96% in [11].
As for `CC(C)c1nc2n(n1)CC(NCc1nnc(-c3ccco3)o1)CC2` (stereo not drawn), the Percent Effect is -2.41% in assay [1]; 0% in [2]; -14.3% in assay [3]; -0.788% in [4]; 5.94% in assay [5]; 0.802% in assay [6]. The Percent Effect in assay [7] was -3.06%; in [8], -2.24%; in assay [9], 3.45%; in assay [10], 6.17%; in assay [11] it was -0.171%.
In the case of `Cn1cnnc1S(=O)(=O)C1CCN(S(=O)(=O)c2c(Cl)cccc2Cl)CC1`, the Percent Effect is -1.95% in assay [1]; 0% in assay [2]; 5.5% in assay [3]; -4.3% in [4]; -1.76% in assay [5]; -2.27% in assay [6]. Also, the Percent Effect in assay [7] came out at 4.97%; in [8] it was 6.49%; in assay [9] it was 0%; in assay [10], 0%; in assay [11], 0.0853%.
Regarding `CCn1ncc2c1C(COCC1CC1)CN(S(=O)(=O)N(C)C)C2` (stereo not drawn), the Percent Effect in [1] is 0.0926%; in assay [2], 19.2%; in assay [3] it was -8.78%; in [4] it was 10.2%; in assay [5], 2.78%; in [6] it was -0.798%. Moreover, the Percent Effect in assay [7] is 10.4%; in assay [8], 9.33%; in assay [9] it was 9.38%; in assay [10], 18.5%; in [11], -8.61%.
Turning to `Cc1ncc(C(=O)N2C[C@H]3CC[C@@H]2CN(S(=O)(=O)N(C)C)C3)c(C)n1`, the Percent Effect is -2.89% in assay [1]; 16% in assay [2]; -1.8% in [3]; 16.2% in assay [4]; 2.82% in [5]; 27.6% in assay [6]. Moreover, the Percent Effect was 17.3% in assay [7]; 1.16% in [8]; 7.1% in assay [9]; 16.1% in assay [10]; -6.2% in assay [11].

The values above are taken from ChEMBL document CHEMBL3988442, “University of Dundee, Small-Polar-MMV Screening Library” (2021).
